# Only some compounds are listed: those with a hit (about 13% of all), similar ones and a draw of the others.
# USP17 inh – inhibitors of human USP17 deubiquitinase | purified USP17, Ub-rhodamine cleavage fluorescence, 3 h | inhibition, % at 50 µM | 6.5% of 47,000 active | AID 1645855, 2021
# Target sequence (A8MUK1 whole entry, looked up): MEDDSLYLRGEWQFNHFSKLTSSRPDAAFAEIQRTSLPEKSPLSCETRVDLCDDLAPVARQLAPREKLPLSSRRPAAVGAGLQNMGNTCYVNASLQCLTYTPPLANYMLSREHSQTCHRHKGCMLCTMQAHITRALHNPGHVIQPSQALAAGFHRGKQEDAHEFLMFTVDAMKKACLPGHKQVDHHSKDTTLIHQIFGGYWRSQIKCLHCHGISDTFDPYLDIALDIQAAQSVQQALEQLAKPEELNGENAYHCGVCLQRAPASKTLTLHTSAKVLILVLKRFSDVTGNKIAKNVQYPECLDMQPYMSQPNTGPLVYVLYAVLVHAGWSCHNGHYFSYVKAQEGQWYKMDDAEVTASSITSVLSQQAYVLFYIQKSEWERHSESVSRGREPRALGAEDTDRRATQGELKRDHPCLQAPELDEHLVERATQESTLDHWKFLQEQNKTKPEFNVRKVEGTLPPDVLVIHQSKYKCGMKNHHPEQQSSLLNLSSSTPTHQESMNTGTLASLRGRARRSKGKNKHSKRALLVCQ
# USP28 inh – inhibitors of human USP28 deubiquitinase | AID 1645857, 2021 | inhibition, % at 25 µM | Ubiquitin carboxyl-terminal hydrolase 28 (Homo sapiens), Q96RU2 | 3% of 47,000 active | purified USP28, Ub-rhodamine cleavage fluorescence, 30 min
# USP8 inh – inhibitors of human USP8 deubiquitinase. inhibition, % at 20 µM. 4.2% of 47,000 active. purified USP8, Ub-rhodamine cleavage fluorescence, 30 min
# USP10 block – inhibitors of human USP10 deubiquitinase. purified USP10, Ub-rhodamine fluorescence, 60 min. inhibition, % at 20 µM. 1.1% of 47,000 active. AID 1645856, 2021
# USP30 inh – inhibitors of human USP30 deubiquitinase; Ubiquitin carboxyl-terminal hydrolase 30 (Homo sapiens), Q70CQ3; purified USP30, Ub-rhodamine cleavage fluorescence; inhibition, % at 25 µM; 5.3% of 47,000 active; AID 1645860, 2021
# Starred values were filed as active, the others as inactive; i = inactive; · = no result shown. Rule as the data show it: active = inhibition above about 30%; inactive = the rest.
SMILES,USP17 inh,USP28 inh,USP8 inh,USP10 block,USP30 inh
CC(=O)N1CCN(c2oc(-c3ccc(COc4ccccc4C)o3)nc2C#N)CC1,·,-47.2,-16.9,-5.7,-196.7
CCc1ccc(C(C)NC(=O)C2CCN(c3ccc4nncn4n3)CC2)cc1 (stereo unspecified),6.8,54.1*,3.3,0.7,8.9
CCc1ocnc1C(=O)N1CCCC1c1noc(C2CC2)n1 (stereo unspecified),-21.5,-16.9,-16.4,-3.9,-42.0
CC(C)(C)c1ccc(NC(=O)CCn2ccc(=O)[nH]c2=O)cc1,0.6,5.9,3.1,4.3,39.8*
CC(=O)Nc1nc2c(s1)CCc1ccccc1-2,20.1,39.3*,5.0,1.9,10.1
O=C(C1CCCCC1)N1CCCC(c2nn(CCOc3ccccc3)c3nccnc23)C1 (stereo unspecified),30.6*,20.2,23.3,0.8,33.4*
COc1cccc(OC)c1C(=O)Nc1cccc(-c2ccc(N3CCN(C)CC3)nn2)c1,41.4*,3.9,15.8,-0.7,-12.5
COc1ccc(-c2cnn3c2NC(=O)CC3C(=O)Nc2ccc3c(c2)OCO3)cc1 (stereo unspecified),2.3,-5.6,24.7,24.5,10.1
Cc1cc(-c2ccnc3c(C#N)cnn23)c(C)s1,67.2*,4.1,4.0,0.5,-5.2
O=C(NCc1ccncc1)c1ccc(-n2cccn2)c(C#Cc2cccnc2)c1,42.7*,-9.2,-110.3,-1.2,-6.7
O=C(CCN=C1NS(=O)(=O)c2ccccc21)Nc1cccc(-c2nnc3n2CCCCC3)c1,3.5,7.9,0.5,0.0,10.8
O=c1[nH]c(C2CCN(S(=O)(=O)c3ccc(S(=O)(=O)N4CCOCC4)cc3)CC2)nc2c1nnn2Cc1cccc(F)c1,7.4,8.4,-25.3,-8.6,-106.3
Cc1ccccc1Cn1c(=O)n(CC2CCC(C(=O)NC3CCCC3)CC2)c(=O)c2ccccc21 (stereo unspecified),15.8,0.8,-2.2,9.5,5.9
Cc1ccc(OCC(=O)Nc2onc3c2CCCC3)cc1,-11.0,4.8,-5.0,2.4,5.3
CN(C)c1cc(-n2cnc(C(=O)NCc3ccccc3Cl)c2)ncn1,52.1*,10.0,-2.0,0.4,27.9
O=C(Cc1ccc2c(c1)CCO2)Nc1ccc(-c2cn3ccsc3n2)cc1,36.2*,13.7,-12.3,3.9,28.0
COc1ccc2c(c1)CCc1c-2n[nH]c1-c1nc(-c2ccccn2)no1,32.9*,-28.0,-12.4,-6.3,-58.5
COc1cccc(C2c3[nH]c4ccccc4c3C[C@@H]3C(=O)N(CCCN4CCOCC4)CC(=O)N23)c1OC (stereo partly specified),-11.3,-23.0,1.1,-0.4,-59.5
CCOC(=O)CC(NC(=O)CCc1c(C)nc2c(c1C)c(=O)n(C)c(=O)n2C)c1ccc(C)cc1 (stereo unspecified),13.5,3.9,3.3,-5.0,31.3*
CN1CCC(N[C@H]2[C@H](O)[C@H](O)C[C@@H]2c2ccccc2)CC1,-39.2,-19.6,-5.4,-3.9,-66.6
Cc1ccc(-c2nc3c(s2)CN(C(=O)C2CCC2)CC3)cc1,12.5,21.9,4.9,-1.8,12.9
CC(C)n1cnc(-c2cc(C(=O)N3CCOCC3)c3ccccn23)c1,-71.0,-58.0,-11.7,-8.0,-247.0
COc1ccccc1NC(=O)CSc1nnc(-c2cc3ccccc3n2C)o1,12.0,7.4,18.6,-0.9,9.0
COCCN(C)C(=O)c1c2c(NCC3CC3)ncnc2n2ccccc12,-60.3,-97.7,30.5*,-12.5,-432.2
CC(=O)N1CCN(c2nc3c(s2)CC(C(=O)NCc2ccccc2F)CC3)CC1 (stereo unspecified),-5.0,-5.6,-14.7,0.0,-17.1
SMILES,USP17 inh,USP28 inh,USP8 inh,USP10 block,USP30 inh
Cc1noc(C)c1COc1cccc(C(=O)Nc2cc(Cl)ccc2-n2cncn2)c1,38.1*,52.1*,-0.1,1.1,3.7
Cc1nn(-c2ccccc2)c2[nH]c(=O)c(CNC3CCCCC3)cc12,0.1,-5.5,1.0,1.1,-0.4
CCOc1ccccc1C(=O)NCc1cnn2ccccc12,-6.4,0.8,-7.2,0.2,-0.6
O=C(NCc1ccc(Cl)cc1)NCc1cnn2ccccc12,28.7,11.6,3.6,-2.4,39.0*
O=[N+]([O-])c1cc2c(cc1NC(c1ccccc1)c1ccccc1)OCCO2,4.1,8.8,10.0,-2.1,-33.8
Cc1c(C(=O)N2CC(c3nc4ccccc4[nH]3)C2)cnn1-c1ccccc1,-3.4,-10.3,-3.9,-0.1,-9.1
Cc1ccc(C(=O)N2CCC(Nc3ncnc4c3CCC4)C2)s1 (stereo unspecified),0.6,1.3,-5.1,-0.5,5.7
Fc1ccc(Nc2ncnc3c(-c4ccccc4)noc23)cc1,43.7*,6.3,5.8,4.8,46.0*
CCn1ccc2c(cc(C(=O)Nc3ccccc3C)n2C)c1=O,·,16.0,1.2,1.8,-0.9
CN1CCN(C(=O)c2oc3ccccc3c2NC(=O)c2ccc(F)cc2)CC1,7.4,10.8,41.0*,-1.2,15.5
COc1ccc(NCc2cc(=O)[nH]c3ccccc23)cc1,15.5,24.4,17.4,2.5,36.7*
COc1cccc(-n2cc(-c3nc(-c4cccnc4)no3)c3ccccc3c2=O)c1,27.8,15.5,22.7,2.2,31.2*
O=C(Nc1cccc(Cl)c1)c1ncn2c1CNS(=O)(=O)c1ccccc1-2,33.4*,66.2*,22.7,37.0*,36.0*
Cc1ccc2nc(N(CCCN(C)C)C(=O)COc3ccccc3)sc2c1,35.6*,21.5,2.0,-2.8,41.0*
CCCCN1CCn2c(nc3cc(NS(C)(=O)=O)ccc32)C1,3.0,5.4,-7.8,0.3,-1.8
O=C(Nc1cccc(-c2nc3cnccc3o2)c1)c1ccc(Br)o1,24.9,3.1,66.4*,0.8,30.6*
COC(=O)c1ccccc1NC(=O)Cn1cc(S(=O)(=O)N2CCC(C)CC2)c2ccccc2c1=O,-3.4,-6.2,3.4,0.1,-32.6
Cn1cccc1C(=O)Nc1cnn(-c2ncc(N3CCCCC3)cn2)c1,-32.2,-34.1,-33.4,-0.6,-80.4
COc1cccc(C(=O)Nc2ccccc2-c2nc3ccc(C)cc3[nH]2)c1,9.1,5.4,4.4,10.7,3.7
Cc1cc(C)c2cc(CN(C(=O)Nc3cccc(Cl)c3)C3CCCC3)c(=O)[nH]c2c1,2.6,6.8,4.2,-0.9,17.3
O=C(NCCn1ccc2ccccc21)c1cc2ccccc2oc1=O,68.4*,-6.6,3.3,4.5,14.0
CCc1ccc2nc(N(CCCn3ccnc3)C(=O)c3cccs3)sc2c1,·,-1.1,-32.0,3.2,46.0*
CC(=O)c1cccc(NC(=O)c2ccc3[nH]c4c(c3c2)CC(C)CC4)c1 (stereo unspecified),54.4*,15.7,82.8*,-3.3,-6.4
CCCCCN[C@H]1CS(=O)(=O)C[C@@H]1S(=O)(=O)c1ccc(F)c(C)c1,-0.7,-3.2,-1.2,-2.7,-30.8
